Measurements reported in PubChem BioAssay (NCI).
About 83,000 compounds went through this panel and 20% of them were active in at least one assay; those are over-represented in the sample as a whole.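 Plates (96-well) were seeded with cells, treated with compound at one concentration, and incubated for 48 hours before percent growth was determined.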 Calls of active or inactive are those of the source. How the source made its calls: active means growth percent below 10; inactive means the rest.

Tests used:
Experiment in all cases: NCI-60 one-dose screen, 48 h (100 = growth as untreated, 0 = no growth, -100 = all killed)
NCI-H23 lung = conditions: 10 µM unless noted
NCI-H226 lung = conditions: 10 µM unless noted
NCI-H322M lung = conditions: 10 µM unless noted
HOP-62 NSCLC = conditions: 10 µM unless noted
NCI-H460 lung = conditions: 10 µM unless noted
HOP-92 NSCLC = conditions: 10 µM unless noted
NCI-H522 lung = conditions: 10 µM unless noted
A549/ATCC NSCLC = conditions: 10 µM unless noted
786-0 renal = conditions: 10 µM unless noted
COLO 205 colon = conditions: 10 µM unless noted
DU-145 prostate = conditions: 10 µM unless noted
K-562 leukemia = conditions: 10 µM unless noted
MALME-3M melanoma = conditions: 10 µM unless noted
MDA-MB-231 breast = conditions: 10 µM unless noted
RXF 393 renal = conditions: 10 µM unless noted
SF-268 CNS = conditions: 10 µM unless noted
SF-295 CNS = conditions: 10 µM unless noted
SF-539 CNS = conditions: 10 µM unless noted
UACC-257 melanoma = conditions: 10 µM
M14 melanoma = conditions: 10 µM unless noted

Measured: growth

COC[C@]12CC[C@@H](C)[C@H](C)[C@H]1C1=CC[C@@H]3[C@@]4(C)CCCNC(C)(C)[C@@H]4CC[C@@]3(C)[C@]1(C)CC2
active: NCI-H460 lung -42.3% | NCI-H522 lung -31.9% | COLO 205 colon -52.4% | K-562 leukemia 0.992% | MALME-3M melanoma -36.7% | SF-295 CNS -74.2% | M14 melanoma -48.3%
inactive: NCI-H23 lung 52.1% | NCI-H226 lung 58% | NCI-H322M lung 64.6% | HOP-62 NSCLC 40% | HOP-92 NSCLC 48.3% | A549/ATCC NSCLC 20.8% | 786-0 renal 21.1% | DU-145 prostate 12.8% | MDA-MB-231 breast 51.2% | RXF 393 renal 56.2% | SF-268 CNS 70.2% | SF-539 CNS 26.3% | UACC-257 melanoma 20.3%

Oc1ccc(CSc2nnc(-c3cnccn3)n2-c2ccccc2)c2cccnc12
inactive: NCI-H23 lung 26.9% | NCI-H226 lung 30% | NCI-H322M lung 31.2% | HOP-62 NSCLC 22.1% | NCI-H460 lung 10.4% | A549/ATCC NSCLC 29.5% | 786-0 renal 35.1% | COLO 205 colon 103% | DU-145 prostate 35.6% | K-562 leukemia 19.6% | MALME-3M melanoma 42.9% | MDA-MB-231 breast 32.1% | RXF 393 renal 33.7% | SF-268 CNS 22.4% | SF-539 CNS 22.7% | UACC-257 melanoma 17.4% | M14 melanoma 16.8%
active: HOP-92 NSCLC -3.39% | NCI-H522 lung 2.33% | SF-295 CNS 7.13%

CCOC(=O)Nc1cccc(-n2cnc3cc(-c4ccc(O)cc4)ccc32)c1
inactive: NCI-H23 lung 32.3% | NCI-H226 lung 33.3% | NCI-H322M lung 47.3% | HOP-62 NSCLC 46.7% | HOP-92 NSCLC 116% | A549/ATCC NSCLC 28.3% | 786-0 renal 31.6% | DU-145 prostate 19.7% | MALME-3M melanoma 77.7% | MDA-MB-231 breast 33.7% | SF-268 CNS 38.9% | SF-295 CNS 14.6% | UACC-257 melanoma 83.6% | M14 melanoma 29.6%
active: NCI-H460 lung 4.77% | NCI-H522 lung -12.7% | COLO 205 colon -4.06% | K-562 leukemia 7.15% | RXF 393 renal -12.8% | SF-539 CNS 4.17%

CCCCCCCCNC(=O)c1ccc(Cn2c(CCCC)nc3c(N)nc4ccccc4c32)cc1
active: NCI-H460 lung 3.61% | NCI-H522 lung -50.4% | 786-0 renal -78.3% | COLO 205 colon -8.18% | K-562 leukemia -59.9% | MALME-3M melanoma -82.9% | MDA-MB-231 breast -71.6% | SF-295 CNS -80.8% | SF-539 CNS -87.1% | UACC-257 melanoma -70.3% | M14 melanoma -80.4%
inactive: NCI-H23 lung 38.8% | NCI-H226 lung 87.7% | NCI-H322M lung 85.3% | HOP-62 NSCLC 75.5% | HOP-92 NSCLC 26.2% | A549/ATCC NSCLC 57.7% | DU-145 prostate 27.7% | RXF 393 renal 23.3% | SF-268 CNS 53.7%

CCNC(=O)Oc1ccc(/C(=C(/C)c2ccc(Cl)cc2)c2ccc(OCCN(C)C)cc2)cc1
inactive: NCI-H23 lung 87% | NCI-H226 lung 94.4% | NCI-H322M lung 90.5% | HOP-62 NSCLC 80.2% | NCI-H460 lung 66.6% | HOP-92 NSCLC 45.1% | NCI-H522 lung 88.7% | A549/ATCC NSCLC 71.6% | 786-0 renal 64.3% | COLO 205 colon 82.8% | DU-145 prostate 92.1% | K-562 leukemia 11.7% | MALME-3M melanoma 13.4% | MDA-MB-231 breast 79.8% | RXF 393 renal 55.8% | SF-268 CNS 75.6% | SF-295 CNS 94.4% | SF-539 CNS 66% | UACC-257 melanoma 81% | M14 melanoma 64.2%

O=C(N/N=C\c1ccc(Cl)cc1)c1ccc2nc(-c3ccc(Br)cc3)[nH]c2c1
inactive: NCI-H322M lung 41.3% | NCI-H522 lung 10.5% | MDA-MB-231 breast 18.2% | SF-268 CNS 11.9%
active: NCI-H23 lung -36% | NCI-H226 lung 9.5% | HOP-62 NSCLC -42.5% | NCI-H460 lung -76.4% | HOP-92 NSCLC -3.66% | A549/ATCC NSCLC -51.7% | 786-0 renal -73.7% | COLO 205 colon -33.4% | DU-145 prostate -1.02% | K-562 leukemia 2.78% | MALME-3M melanoma -59% | RXF 393 renal -46.6% | SF-295 CNS -37.8% | SF-539 CNS -5.56% | UACC-257 melanoma 3.89% | M14 melanoma -45.6%

COc1ccc(CCN2C(=O)CSC2=S)cc1OC
inactive: NCI-H23 lung 98.9% | NCI-H226 lung 100% | NCI-H322M lung 101% | HOP-62 NSCLC 105% | NCI-H460 lung 102% | HOP-92 NSCLC 68.7% | NCI-H522 lung 55.1% | A549/ATCC NSCLC 97.2% | 786-0 renal 94.9% | COLO 205 colon 117% | DU-145 prostate 18.9% | K-562 leukemia 64.8% | MALME-3M melanoma 95.6% | MDA-MB-231 breast 80.4% | RXF 393 renal 59.2% | SF-268 CNS 100% | SF-295 CNS 102% | SF-539 CNS 93.9% | UACC-257 melanoma 96.4% | M14 melanoma 94.3%

O=C(COc1ccc(C2SCC(=O)N2c2ccccc2)cc1)c1ccccc1 (stereo not given)
inactive: NCI-H23 lung 94% | NCI-H226 lung 90% | NCI-H322M lung 103% | HOP-62 NSCLC 95.6% | NCI-H460 lung 102% | HOP-92 NSCLC 86.8% | NCI-H522 lung 80.6% | A549/ATCC NSCLC 93.8% | 786-0 renal 102% | COLO 205 colon 111% | DU-145 prostate 102% | K-562 leukemia 88.9% | MALME-3M melanoma 100% | MDA-MB-231 breast 81.6% | RXF 393 renal 91.2% | SF-268 CNS 93.4% | SF-295 CNS 96.9% | SF-539 CNS 101% | UACC-257 melanoma 102% | M14 melanoma 102%

N#Cc1c(NC(=O)c2ccc(F)c(Cl)c2)sc2c1CCC(=O)C2
active: NCI-H23 lung -7.87% | HOP-62 NSCLC 8.63% | NCI-H460 lung 4.07% | HOP-92 NSCLC -37.4% | NCI-H522 lung 3.24% | COLO 205 colon -50.2% | K-562 leukemia 9.06% | MALME-3M melanoma -78.7% | MDA-MB-231 breast -55.7% | RXF 393 renal -60.5% | SF-295 CNS -12.2% | SF-539 CNS -56.2% | UACC-257 melanoma 2.11% | M14 melanoma -17.8%
inactive: NCI-H226 lung 18.3% | NCI-H322M lung 53.6% | A549/ATCC NSCLC 19.4% | 786-0 renal 21.3% | DU-145 prostate 25.8% | SF-268 CNS 16.3%

COc1cc(NC2=C(Cl)C(=O)c3nc(C)ccc3C2=O)cc(OC)c1
inactive: NCI-H226 lung 68.6% | NCI-H322M lung 89.8% | A549/ATCC NSCLC 42.4% | SF-268 CNS 37% | SF-295 CNS 51.6%
active: NCI-H23 lung -55.6% | HOP-62 NSCLC 0.846% | NCI-H460 lung 2.02% | HOP-92 NSCLC -12.2% | NCI-H522 lung -80.6% | 786-0 renal -59.5% | COLO 205 colon -80.5% | DU-145 prostate -93% | K-562 leukemia 4.73% | MALME-3M melanoma -89.4% | MDA-MB-231 breast -28.6% | RXF 393 renal -97.2% | SF-539 CNS -30.9% | UACC-257 melanoma -92% | M14 melanoma -96%

O=C1Nc2ccc(Br)cc2/C1=N\c1nnc(-c2ccc(Cl)cc2)o1
inactive: NCI-H23 lung 79.8% | NCI-H226 lung 80.3% | NCI-H322M lung 94.2% | HOP-62 NSCLC 66% | NCI-H460 lung 46.3% | HOP-92 NSCLC 79.7% | NCI-H522 lung 59.8% | A549/ATCC NSCLC 54% | 786-0 renal 91.4% | COLO 205 colon 83.3% | DU-145 prostate 73.3% | K-562 leukemia 16.9% | MALME-3M melanoma 34.1% | MDA-MB-231 breast 75.2% | RXF 393 renal 87.9% | SF-268 CNS 75.2% | SF-295 CNS 75.1% | SF-539 CNS 64.5% | UACC-257 melanoma 91.6% | M14 melanoma 51.2%

COc1ccc(/C=N\NC(=O)c2ccc3nc(-c4ccc(Br)cc4)[nH]c3c2)cc1
active: HOP-62 NSCLC 4.06% | NCI-H460 lung -47.7% | HOP-92 NSCLC -2.97% | MALME-3M melanoma -9.02% | RXF 393 renal -17.7% | SF-268 CNS 8.61%
inactive: NCI-H23 lung 24.5% | NCI-H226 lung 64.3% | NCI-H322M lung 66.2% | NCI-H522 lung 74.6% | A549/ATCC NSCLC 23.8% | 786-0 renal 12.8% | COLO 205 colon 18.4% | DU-145 prostate 16.5% | K-562 leukemia 11.6% | MDA-MB-231 breast 48.6% | SF-295 CNS 11% | SF-539 CNS 16.4% | UACC-257 melanoma 38.7% | M14 melanoma 24.7%

CCN(CC)CCN1C(=O)c2c(c3c4cc(Br)ccc4[nH]c3c3ccc4ccccc4c23)C1=O
inactive: NCI-H226 lung 60.8% | UACC-257 melanoma 103%
active: NCI-H23 lung -81.8% | NCI-H322M lung -92.3% | HOP-62 NSCLC -66.9% | NCI-H460 lung -65.8% | HOP-92 NSCLC -65.1% | NCI-H522 lung -41.9% | A549/ATCC NSCLC -80.1% | 786-0 renal -85.9% | COLO 205 colon -3.78% | DU-145 prostate -94.1% | K-562 leukemia -64.8% | MALME-3M melanoma -69.1% | MDA-MB-231 breast -65.3% | RXF 393 renal -77.3% | SF-268 CNS -42.2% | SF-295 CNS -89% | SF-539 CNS -96.9% | M14 melanoma -63.9%

CCN1C(=O)N(CC)C2SC(N/N=C/c3cccs3)=NC21 (stereo not given)
inactive: NCI-H23 lung 25.8% | NCI-H226 lung 36% | NCI-H322M lung 46.6% | HOP-62 NSCLC 32% | A549/ATCC NSCLC 20.3% | 786-0 renal 17.9% | DU-145 prostate 14.6% | K-562 leukemia 11.5% | MALME-3M melanoma 66.4% | MDA-MB-231 breast 24.5% | RXF 393 renal 72.5% | SF-268 CNS 35.7% | SF-295 CNS 17.1% | UACC-257 melanoma 54.2%
active: NCI-H460 lung 3.74% | HOP-92 NSCLC -7.41% | NCI-H522 lung -47.9% | COLO 205 colon -63% | SF-539 CNS -9.73% | M14 melanoma 6.49%

Cn1nc(Nc2ccccc2)c(C(=O)NN)c1N
inactive: NCI-H23 lung 100% | NCI-H226 lung 92.5% | NCI-H322M lung 97% | HOP-62 NSCLC 99.8% | NCI-H460 lung 107% | HOP-92 NSCLC 111% | NCI-H522 lung 96.9% | A549/ATCC NSCLC 98.3% | 786-0 renal 109% | COLO 205 colon 104% | DU-145 prostate 106% | K-562 leukemia 108% | MALME-3M melanoma 90.9% | MDA-MB-231 breast 93% | RXF 393 renal 109% | SF-268 CNS 103% | SF-295 CNS 103% | SF-539 CNS 96% | UACC-257 melanoma 102% | M14 melanoma 101%
